Assay results published in ChEMBL document CHEMBL3988442, “University of Dundee, Small-Polar-MMV Screening Library” (2021).

These compounds were tested against T1, Aspartate--tRNA(Asp/Asn) ligase (Mycobacterium tuberculosis (strain ATCC 25618 / H37Rv)) (UniProt P9WFW3) (assay: Assay for Asp RNA synthetase-1 from Mycobacterium tuberculosis). Details: 30 µM.
T1 sequence (whole entry): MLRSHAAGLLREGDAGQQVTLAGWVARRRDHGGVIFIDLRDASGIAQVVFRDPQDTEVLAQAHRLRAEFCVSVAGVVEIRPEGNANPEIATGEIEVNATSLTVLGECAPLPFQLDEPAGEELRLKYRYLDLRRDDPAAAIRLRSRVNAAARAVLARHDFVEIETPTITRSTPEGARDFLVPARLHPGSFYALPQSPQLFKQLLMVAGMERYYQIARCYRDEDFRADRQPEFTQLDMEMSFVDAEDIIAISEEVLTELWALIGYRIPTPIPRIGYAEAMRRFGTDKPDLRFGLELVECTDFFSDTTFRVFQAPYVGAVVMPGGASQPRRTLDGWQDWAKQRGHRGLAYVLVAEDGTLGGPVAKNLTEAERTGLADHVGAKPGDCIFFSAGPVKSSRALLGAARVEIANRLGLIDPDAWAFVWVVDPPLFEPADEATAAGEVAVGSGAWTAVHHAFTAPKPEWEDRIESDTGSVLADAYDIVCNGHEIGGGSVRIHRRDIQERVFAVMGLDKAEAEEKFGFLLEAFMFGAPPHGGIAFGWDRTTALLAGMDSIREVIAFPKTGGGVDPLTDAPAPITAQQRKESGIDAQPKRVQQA
Assay type: functional
Parameters: scale not given: in the data most compounds retested in dose-response had high values

SMILES | Percent Effect
Cc1cc(C)n(CC(=O)N(C)Cc2csc(-c3cccs3)n2)c(=O)n1 | -0.356%
Cc1ccc(N2CCCC(N(C)Cc3cc(C)no3)C2)nn1 (stereo not given) | -1.94%
FC(F)(F)C1CCCn2c(CNCc3ccsc3)nnc21 (stereo not given) | -1.78%
CSCC(=O)N1CCCC1c1noc(C2CC2)n1 (stereo not given) | 0.839%
CCOC(=O)C1CCCN(c2ccc(-c3nc(C)no3)cn2)C1 (stereo not given) | -0.931%
CCn1cc(NC(=O)NC2CCCc3c2cnn3CCO)cn1 (stereo not given) | -3.64%
CCN(C)c1ccc(C(=O)N(CCOC)Cc2ccccn2)cc1 | 2.13%
Cc1cnn(C2CN(CC(O)c3ccc(F)cc3)C2)c1 (stereo not given) | -2.19%
COc1cccc(S(=O)(=O)CCN2CCCCC2)c1 | 3.32%
O=C(NCCCn1ccnc1)N1CCCC1c1ccncc1 (stereo not given) | -2.68%
CC(C)c1nccn1CCCNC(=O)c1ccc(N(C)C)nc1 | -2.17%
O=C1N(Cc2ccc(F)c(F)c2)CCCC12CCN(C1CCSCC1)C2 (stereo not given) | -5.55%
CC(C)c1cccc(CSc2nnc(CN3CCCC3=O)o2)n1 | 1.44%
CN1C(=O)CC(C(=O)O)C12CCN(Cc1ccc(F)cc1Cl)CC2 (stereo not given) | -1.07%
CCN(CC)CC(=O)NCCc1csc(N2CCCC2)n1 | 1.28%
O=C1N(Cc2cccc(F)c2F)CCCC1(O)CNC1CCCC1 (stereo not given) | -0.655%
Cc1ccc(CN2CCN(CC3CC3)[C@@H]3CS(=O)(=O)C[C@@H]32)cc1C | -3.05%
COc1cccc(CN(C)C(=O)CN2CCN(c3nccn3C)CC2)c1 | 2.95%
CSc1cccc(CN(C)C(=O)C2CC(=O)N(CCN(C)C)C2)c1 (stereo not given) | -2.59%
O=C(NCCc1ccncc1)C1CCN(Cc2ccco2)CC1 | -3.6%

SMILES | Percent Effect
CCCOCCN1CCC2(CC1)CC(c1ccccc1)C(=O)N2C (stereo not given) | -5.14%
CCC(=O)NCc1cc(Br)ccc1OC(F)F | 0.885%
OC1(CN2CCCC2)CCCN(Cc2ccc(F)cc2Cl)C1 (stereo not given) | 4.15%
Cc1cc(C)n(CC2CCCCN2CC(=O)Nc2cccnc2)n1 (stereo not given) | -0.655%
CCc1nc(CCNC(=O)Nc2ccc(C(=O)NC)cc2C)cs1 | -2.88%
CN(C)C(=O)CN(C)C(=O)c1cnc(Cc2ccc(F)cc2)s1 | -1.57%
O=c1oc(-c2cccs2)nn1CC(O)c1ccc(F)cc1 (stereo not given) | -0.425%
CC(C)Oc1ccc(CSc2nnc(CN3CCCC3=O)o2)cc1 | -7.23%
Cc1nn(-c2ccccc2)c2c1C(c1ccc(C(=O)O)cc1)CC(=O)N2 (stereo not given) | 1.57%
CC(C)N1CCC(NCc2cccnc2N(C)Cc2ccccc2)CC1 | -1.94%
CCN1CC2(CCN(CCOCCO)CC2)CC(c2ccccc2)C1=O (stereo not given) | -2.77%
CCNC(=O)NC(=O)CSC(C)c1ccccc1F (stereo not given) | 2.19%
CS(=O)(=O)NCCC(=O)NC1CCc2nccn2C1 (stereo not given) | 3.25%
Cc1cc(S(=O)(=O)N2CCCc3cc(F)cc(F)c32)sc1C(=O)O | -0.908%
CCc1cc(N2CCCNCC2)n2nc(C)c(C)c2n1 | -1.41%
Cc1cc(C2CCCN2C(=O)NCc2cccc(F)c2)on1 (stereo not given) | -1.23%
Cc1cc(S(=O)(=O)N2CCCc3ccc(F)cc32)sc1C(=O)O | 1.87%
CC(O)CN1CCN(C(=O)c2cnn(-c3ccc(Cl)cc3)c2)CC1 (stereo not given) | -5.67%
COc1ccc(-n2cnnc2SCC(C)(C)O)cn1 | -0.425%
COc1cc(C(=O)N(CCC#N)Cc2ccccn2)cc(OC)c1C | -3.83%
